Myeloid diff MLP = induction of myeloid progenitor differentiation, primary screen, cell-based, flow cytometry, MLPCN library; AID 624256, 2012; calls only at 10 µM; ER-HoxA9 myeloid progenitors, lysozyme-GFP differentiation; hit rate 1% among 360,000;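 active means normalized GFP-positive differentiation at or above the plate's own cutoff, the solvent-only control mean plus 3 SD; inconclusive means no clear call, values can overlap the other calls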;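 further: cells exposed to compound for four days before flow analysis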
ABCB6 inh 2 = ABCB6 transporter inhibitors, primary screen, K562-ABCB6 cells, flow cytometry, MLPCN library; ATP-binding cassette sub-family B member 6 (Homo sapiens), Q9NP58; K562-ABCB6 porphyrin accumulation, 1 h; stronger effect = lower value; fluorescence ratio to DMSO, % at 10 µM; hit rate 0.19% among 360,000; AID 602162, 2011;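 active means fluorescence ratio to DMSO below 75%, the collection mean minus 3 SD; inconclusive means too few cells collected in the well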;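 further: signal is porphyrin accumulated inside mitochondria; lower ratio means ABCB6 inhibition with less porphyrin fluorescence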
Target sequence (Q9NP58 whole entry, looked up): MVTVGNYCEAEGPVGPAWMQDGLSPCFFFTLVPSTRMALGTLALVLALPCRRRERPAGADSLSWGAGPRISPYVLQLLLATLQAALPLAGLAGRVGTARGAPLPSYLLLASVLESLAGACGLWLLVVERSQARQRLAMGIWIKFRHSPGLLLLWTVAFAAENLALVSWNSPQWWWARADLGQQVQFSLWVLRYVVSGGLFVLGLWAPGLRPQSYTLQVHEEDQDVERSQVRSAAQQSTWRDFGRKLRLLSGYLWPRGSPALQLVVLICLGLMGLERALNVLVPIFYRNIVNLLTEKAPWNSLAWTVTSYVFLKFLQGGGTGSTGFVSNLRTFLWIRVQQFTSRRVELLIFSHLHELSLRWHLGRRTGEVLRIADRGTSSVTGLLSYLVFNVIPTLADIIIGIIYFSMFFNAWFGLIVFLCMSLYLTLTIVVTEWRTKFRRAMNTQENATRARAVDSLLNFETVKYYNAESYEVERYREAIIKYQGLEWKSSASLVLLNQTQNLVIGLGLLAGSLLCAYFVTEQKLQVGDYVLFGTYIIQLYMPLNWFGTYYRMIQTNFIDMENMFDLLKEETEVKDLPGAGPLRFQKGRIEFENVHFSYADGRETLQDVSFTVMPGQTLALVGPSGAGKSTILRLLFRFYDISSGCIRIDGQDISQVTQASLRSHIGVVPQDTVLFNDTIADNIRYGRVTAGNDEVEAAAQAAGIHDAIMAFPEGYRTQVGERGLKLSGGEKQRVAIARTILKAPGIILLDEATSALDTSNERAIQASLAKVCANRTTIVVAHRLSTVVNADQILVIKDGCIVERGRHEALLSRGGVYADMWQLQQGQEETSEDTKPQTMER
Granule exo inh = LAMP-1 surface exposure blockers, TALL-104 cells – cell-based, flow cytometry, MLPCN library, primary screen | AID 651702, 2012 | hit rate 0.66% among 360,000 | inhibition, % at 10 µM | TALL-104 LAMP-1 surface exposure; cells stimulated with thapsigargin and PMA;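 active means inhibition above about 55%, limit read from the data; inconclusive means no clear call, values can overlap the other calls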
A number is an active result; 0 = inactive; ? = inconclusive; - = no result shown; + = active, no number. Hits are enriched below; roughly 1.8% of the tested compounds scored in any of these assays.

SMILES	Myeloid diff MLP	ABCB6 inh 2	Granule exo inh
Cc1ccc(C)c(NC(=S)NNc2ccc(F)cc2F)c1	0	0	84
CC1CCC(N2CCN(c3ccc([N+](=O)[O-])cc3)CC2)CC1 (centres undefined)	0	0	0
CCOc1ccc(CCNC(=O)Cn2ncn3nc(-c4ccc(OC)cc4)cc3c2=O)cc1OCC	0	0	0
CC[n+]1c(/C=C(\C)SC)sc2ccccc21	0	0	0
O=C(c1ccc(Cl)s1)N1CCCC1	+	0	0
CCN(C(=O)COC(=O)c1ccc(SC)cc1OC)C1CCS(=O)(=O)C1 (centres undefined)	0	0	0
CCCCN(C)CC(O)Cn1cc(/C=C/C(=O)c2ccc(C)cc2)c2ccccc21 (centres undefined)	?	0	70
Cc1ccc(C(=O)NCCn2c(N)c(C#N)c3nc4ccccc4nc32)cc1	+	0	0
Cc1ccc(C(=O)NCC(=O)OCCCOC(=O)CNC(=O)c2ccc(C)cc2)cc1	0	0	0
COc1ccc(O)c(CN2CCCC(N3CCN(c4ccc(F)cc4)CC3)C2)c1 (centres undefined)	0	0	0
Cc1cccc(N=N/C(=C\O)C(=O)c2ccc(Br)cc2)c1	0	0	101.3
Cc1cc(C)nc(NC(=S)NC(=O)c2ccccc2F)n1	0	0	0
CC[C@H](C)[C@@H](CNC)NC[C@@H](Cc1ccc(O)cc1)NCC(C)(C)C	0	0	0
O=S(=O)(c1ccc(S(=O)(=O)N2CCC(O)CC2)cc1)N1CCCC1	0	0	0
COC(=O)c1c(NC(=O)c2ccco2)sc2c1CCN(C(C)C)C2	0	0	?
COc1ccc(C(=O)N=c2sc3c(C)ccc(OC)c3n2C)cc1	+	0	0
CN(CCCC(=O)NCc1ccco1)S(=O)(=O)c1ccccc1	+	0	0
CSc1ccccc1C(=O)C1CCCN(C(=O)NC(C)C)C1 (centres undefined)	0	0	0
O=c1c2ccccc2sn1-c1cc(S(=O)(=O)N2CCOCC2)ccc1N1CCOCC1	0	0	59
C[C@H]1CN([C@@H](C)CO)C(=O)Cc2cc(NS(=O)(=O)c3cn(C)cn3)ccc2O[C@@H]1CN(C)C(=O)Nc1ccc(F)cc1	0	0	0
COc1cc(C2C(C#N)=C(N)N(c3cccnc3)C3=C2C(=O)CCC3)ccc1O (centres undefined)	0	0	0
CC(C)(C)OC(=O)[C@H](CCCCN)NC(=O)c1[nH]cnc1C(=O)N[C@@H](Cc1ccccc1)C(=O)OCc1ccccc1	+	0	0
C[C@@H]1CN([C@@H](C)CO)C(=O)c2cc(C#Cc3ccccc3)cnc2O[C@@H]1CN(C)Cc1ccccn1	0	0	0
Cc1ccc(C(=O)/C=C/c2ccccc2[N+](=O)[O-])cc1	0	0	0
C#CCOCCOCCOCCNc1nc(N2CCN(C(=O)[C@H](CCC(=O)O)n3cc([C@@H](N)CCCCN)nn3)CC2)nc(N2CCN(C(=O)[C@H](CCC(=O)O)n3cc([C@@H](N)CCCCN)nn3)CC2)n1	0	0	0
SMILES	Myeloid diff MLP	ABCB6 inh 2	Granule exo inh
Cc1cccc(C(=O)N[C@H](C(=O)OCC(=O)NC(=O)c2cccn2C)C(C)C)c1	0	0	0
Cc1ccc2c(c1)C(=C(C#N)C#N)CCN2	0	0	0
COc1ccc(CCNC(=O)CCS(=O)(=O)Cc2ccccc2C)cc1OC	0	0	0
CCCCCN1CC(=O)N2Cc3[nH]c4ccccc4c3C[C@H]2C1=O	0	0	0
CCOc1ccc(NC(=O)NNC(=O)COc2ccc3ccccc3c2)cc1	0	0	0
Cc1ccc(CNC(=O)C2CC3Cn4c(nc5ccccc54)C3N2C)o1 (centres undefined)	0	0	0
O=c1oc(-c2ccccc2F)nc2c1cnn2-c1ccccc1	0	0	84
COc1ccc(COC(=O)c2ccc(S(=O)(=O)N3CCCCC3)cc2)cc1OC	0	0	0
COc1ccc(CC(=O)NC(=S)Nc2cccc(C)c2)cc1	+	0	0
CN(C)c1nc(=NCc2ccco2)ss1	0	0	76
CCCS(=O)(=O)NC(=O)C1(C)CCCN(C(=O)COc2ccc(Cl)cc2Cl)C1 (centres undefined)	0	0	0
O=C(NCc1cccnc1)/C(=C/c1ccc(-c2cccc(C(F)(F)F)c2)o1)NC(=O)c1ccccc1	0	0	0
O=C1C=C(OCCF)CC(c2ccc(Br)cc2)O1 (centres undefined)	0	-	0
CCCN1CCc2c(sc3nc(SCC)n(-c4ccccc4)c(=O)c23)C1	+	0	0
CCC(=O)Nc1cccc(C(=O)/C=C/c2cccs2)c1	0	0	0
O=C(Nc1ccc(F)cc1)C(c1ccnc2ccccc12)N1CCN(C(=O)c2ccco2)CC1 (centres undefined)	0	-	0
Cc1ccc(S(=O)(=O)Nc2ccc(N3CCN(C)CC3)nc2)cc1	+	0	0
CC(/C=C/c1ccc(O)cc1)=NNc1ccccc1	0	0	59.0
C#CCOCCOCCOCCNc1nc(N2CCOCC2)nc(N2CCN(C(=O)CCCCCCCCCCNC(=O)[C@@H](CCSC)n3cc(CCO)nn3)CC2)n1	0	0	0
CN(C)CCCN(C(=O)c1ccc(S(=O)(=O)N2CCc3ccccc32)cc1)c1nc2ccc(F)cc2s1	0	0	0
C[C@@H]1CCCCO[C@@H](CN(C)C(=O)c2ccncc2)[C@@H](C)CN([C@H](C)CO)C(=O)c2cc(N(C)C)ccc2O1	0	0	0
COc1cc2c(cc1OC)C(=O)C(Br)CC2 (centres undefined)	0	0	100
COc1ccc(CNC(=O)CSc2nnc(NC(=O)C3CC3)s2)cc1	0	0	0
O=c1[nH]c(C2CCN(S(=O)(=O)c3cccc([N+](=O)[O-])c3)CC2)nc2c1nnn2Cc1ccccc1	0	0	0
CCCS(=O)(=O)NC(=O)C1(C)CCCN(C(=O)c2cccc(C(F)(F)F)c2)C1 (centres undefined)	0	0	0
SMILES	Myeloid diff MLP	ABCB6 inh 2	Granule exo inh
Cc1cc(N2CCN(C)CC2)nc2ccc(NC(=O)CCC(=O)NCCc3ccc(Cl)cc3)cc12	0	0	0
COc1ccc(Br)c(-c2nnc(CS(=O)(=O)c3ccccc3)o2)c1	0	0	0
Cc1cc(NC(=O)COC(=O)C2CC(=O)N(c3ccccc3Cl)C2)no1 (centres undefined)	0	0	0
Cc1oc(-c2ccc(Cl)cc2)nc1CN1CCCC(C(=O)NC2CC2)C1 (centres undefined)	0	0	0
CCCN(CCC)CC(O)Cn1cc(/C=C/C(=O)c2cccs2)c2ccccc21 (centres undefined)	+	0	0
CC(=O)Nc1sc(/C(C#N)=C/c2ccc(Cl)c(Cl)c2)nc1-c1ccc(C)cc1	+	0	0
COc1cc(NC(=O)Nn2cnnc2)cc(OC)c1OC	+	0	0
O=C(Cc1ccc([N+](=O)[O-])cc1)c1ccccc1	+	0	0

Bioassay records deposited in PubChem by NMMLSC.
